In PubChem BioAssay (Tox21):
Records with an inconclusive call do not appear. A call without a number means that no potency is given here. Activity calls are given as the source filed them. Calls come from the whole dose curve; as a rule, active = well fitted curve in the direction sought with a large enough effect in the repeat runs; inconclusive = weak or mixed curves; inactive = no such curve, though single readings can be large; an effect the other way counts as inactive or inconclusive. Where a SMILES comes first, the peptide text is derived from it. [ ]: non-standard residue; d: D form. pGlu = O=C1CC[C@@H](C(=O)O)N1

Tests used:
[1] = target: Cytochrome P450 2C9 (Homo sapiens) (UniProt P11712); assay: Cytochrome P450 Family 2 Subfamily C Member 9 (CYP2C9) small molecule antagonists: luciferase reporter qHTS assay (AID 1671198); note: potency is the fitted concentration of half-maximal effect
Cytochrome P450 2C9 (Homo sapiens), sequence (P11712 whole entry, looked up): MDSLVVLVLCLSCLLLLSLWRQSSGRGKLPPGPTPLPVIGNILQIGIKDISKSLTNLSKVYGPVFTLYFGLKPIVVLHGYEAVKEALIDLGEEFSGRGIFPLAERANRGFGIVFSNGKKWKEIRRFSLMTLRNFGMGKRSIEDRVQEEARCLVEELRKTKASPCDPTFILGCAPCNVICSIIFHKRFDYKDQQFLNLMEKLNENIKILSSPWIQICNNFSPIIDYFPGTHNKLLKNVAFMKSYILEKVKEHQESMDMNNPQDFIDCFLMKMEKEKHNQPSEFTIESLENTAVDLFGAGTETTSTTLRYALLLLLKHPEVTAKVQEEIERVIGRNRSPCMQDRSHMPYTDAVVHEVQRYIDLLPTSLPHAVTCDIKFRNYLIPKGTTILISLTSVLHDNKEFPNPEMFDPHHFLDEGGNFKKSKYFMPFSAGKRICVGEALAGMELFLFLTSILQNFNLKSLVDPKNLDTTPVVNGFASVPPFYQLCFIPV
How it was run: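 CYP2C9 activity was measured with a P450-Glo proluciferin substrate. Enzyme–substrate mix was held with compound for 10 min at room temperature, then NADPH regeneration solution was added for 1 h at 37C. Luciferin product was read as luminescence.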

[2] = target: Cytochrome P450 1A2 (Homo sapiens) (UniProt P05177); assay: Cytochrome P450 Family 1 Subfamily A Member 2 (CYP1A2) small molecule antagonists: luciferase reporter qHTS assay (AID 1671199); note: potency is the fitted concentration of half-maximal effect
Cytochrome P450 1A2 (Homo sapiens), sequence (P05177 whole entry, looked up): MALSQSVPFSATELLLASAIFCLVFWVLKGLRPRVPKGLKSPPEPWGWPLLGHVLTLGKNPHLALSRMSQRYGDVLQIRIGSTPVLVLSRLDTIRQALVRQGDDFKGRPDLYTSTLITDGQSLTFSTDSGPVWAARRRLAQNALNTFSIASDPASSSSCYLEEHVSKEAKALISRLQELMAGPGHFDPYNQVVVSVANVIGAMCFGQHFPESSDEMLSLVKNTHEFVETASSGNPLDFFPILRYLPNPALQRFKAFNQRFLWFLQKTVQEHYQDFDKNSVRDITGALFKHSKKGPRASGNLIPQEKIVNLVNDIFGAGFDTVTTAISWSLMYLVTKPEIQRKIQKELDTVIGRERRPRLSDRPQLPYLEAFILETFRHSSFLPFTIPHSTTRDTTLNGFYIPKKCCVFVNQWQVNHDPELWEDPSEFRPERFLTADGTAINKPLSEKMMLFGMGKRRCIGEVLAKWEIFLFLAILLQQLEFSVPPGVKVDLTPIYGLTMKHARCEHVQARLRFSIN
How it was run: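 Luminescence readout (relative luminescence units) after luciferin detection reagent, 20 min RT. Preceded by 1 h room-temperature CYP1A2 reaction with NADPH regeneration solution following 10 min compound preincubation with enzyme and proluciferin substrate. Furafylline positive control.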

[3] = target: Voltage-gated inwardly rectifying potassium channel KCNH2 (Homo sapiens) (UniProt Q12809); assay: Human Ether-a-go-go-Related Gene (hERG) channel small molecule antagonists: fluorescence cell-based qHTS assay (AID 1671200);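 note: hERG-expressing U2OS cells given a thallium stimulus after FluxOR II dye loading; series mostly up to about 77 µM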
Voltage-gated inwardly rectifying potassium channel KCNH2 (Homo sapiens), sequence (Q12809 whole entry, looked up): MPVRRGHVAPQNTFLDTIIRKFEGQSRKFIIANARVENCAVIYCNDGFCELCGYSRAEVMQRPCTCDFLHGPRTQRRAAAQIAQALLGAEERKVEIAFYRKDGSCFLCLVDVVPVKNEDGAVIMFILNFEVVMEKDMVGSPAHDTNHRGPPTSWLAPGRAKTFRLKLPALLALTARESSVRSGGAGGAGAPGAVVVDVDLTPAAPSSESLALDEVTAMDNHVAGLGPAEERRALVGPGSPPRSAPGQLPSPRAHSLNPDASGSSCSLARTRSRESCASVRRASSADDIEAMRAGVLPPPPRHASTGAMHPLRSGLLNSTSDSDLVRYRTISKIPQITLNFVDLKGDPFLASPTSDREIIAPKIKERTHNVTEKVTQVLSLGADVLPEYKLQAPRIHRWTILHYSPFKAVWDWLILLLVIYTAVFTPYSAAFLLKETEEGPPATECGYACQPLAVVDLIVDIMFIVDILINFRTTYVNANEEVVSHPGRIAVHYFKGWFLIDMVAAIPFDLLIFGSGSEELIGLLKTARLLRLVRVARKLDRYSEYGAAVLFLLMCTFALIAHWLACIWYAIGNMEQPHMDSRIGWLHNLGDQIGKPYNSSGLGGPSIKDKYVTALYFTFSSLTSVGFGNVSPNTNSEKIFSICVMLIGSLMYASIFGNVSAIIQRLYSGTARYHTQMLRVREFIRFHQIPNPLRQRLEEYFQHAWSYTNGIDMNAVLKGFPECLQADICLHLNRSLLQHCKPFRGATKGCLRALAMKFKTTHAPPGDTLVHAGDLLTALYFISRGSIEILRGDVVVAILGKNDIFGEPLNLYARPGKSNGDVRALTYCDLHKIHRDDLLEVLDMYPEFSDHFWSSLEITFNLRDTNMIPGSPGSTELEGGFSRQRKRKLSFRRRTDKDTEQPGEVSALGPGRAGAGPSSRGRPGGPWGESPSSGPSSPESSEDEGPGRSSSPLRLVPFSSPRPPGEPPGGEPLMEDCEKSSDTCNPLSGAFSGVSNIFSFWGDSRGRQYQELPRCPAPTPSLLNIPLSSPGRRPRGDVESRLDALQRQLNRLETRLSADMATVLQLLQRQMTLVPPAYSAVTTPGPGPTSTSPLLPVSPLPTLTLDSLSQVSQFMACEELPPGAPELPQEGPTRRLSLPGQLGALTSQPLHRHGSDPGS
How it was run: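 Quantitative HTS in hERG-U2OS cells: thallium entry through the channel reports activity, read as continuous 480/540 nm fluorescence over 2 min after stimulus addition.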

[4] = target: Cytochrome P450 3A4 (Homo sapiens) (UniProt P08684); assay: Cytochrome P450 Family 3 Subfamily A Member 4 (CYP3A4) small molecule antagonists: luciferase reporter qHTS assay (AID 1671201); note: series mostly up to about 120 µM
Cytochrome P450 3A4 (Homo sapiens), sequence (P08684 whole entry, looked up): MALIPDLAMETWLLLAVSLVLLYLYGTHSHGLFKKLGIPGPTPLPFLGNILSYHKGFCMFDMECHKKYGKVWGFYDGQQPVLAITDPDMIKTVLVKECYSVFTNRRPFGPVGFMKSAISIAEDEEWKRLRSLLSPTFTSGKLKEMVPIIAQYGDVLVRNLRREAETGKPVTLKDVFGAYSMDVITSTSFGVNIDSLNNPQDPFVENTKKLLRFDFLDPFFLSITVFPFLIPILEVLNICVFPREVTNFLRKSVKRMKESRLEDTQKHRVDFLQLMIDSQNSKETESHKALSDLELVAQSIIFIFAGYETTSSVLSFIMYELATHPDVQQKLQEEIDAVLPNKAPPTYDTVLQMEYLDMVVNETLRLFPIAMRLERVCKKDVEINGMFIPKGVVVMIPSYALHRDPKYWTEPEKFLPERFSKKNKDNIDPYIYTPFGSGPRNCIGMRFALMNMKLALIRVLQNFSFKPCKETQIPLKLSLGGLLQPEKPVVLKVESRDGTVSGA
How it was run: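 Inhibition of CYP3A4 is measured as loss of light: the enzyme converts a proluciferin substrate to luciferin, detected luminescently. Reaction ran 1 h at room temperature with NADPH regeneration after a 10 min compound preincubation.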
Note: nearly all actives have a fitted effect of over 50% in size.

CCC(=O)OCc1ccccc1
Potency [1]: inactive
Potency [2]: inactive
Potency [3]: inactive

CC(=O)c1ccccc1[N+](=O)[O-]
Potency [1]: inactive
Potency [2]: 39.2 µM (active)
Potency [3]: inactive

C=C[Si](OC(C)=O)(OC(C)=O)OC(C)=O
Potency [1]: inactive
Potency [2]: inactive
Potency [3]: inactive

CC1=NS(=O)(=O)c2cc(Cl)ccc2N1
Potency [1]: inactive
Potency [2]: 15.5 µM (active)
Potency [3]: inactive

CN1[C@@H]2CC[C@H]1CC(OC(=O)C(O)c1ccccc1)C2 (stereo partly specified)
Potency [1]: inactive
Potency [2]: inactive
Potency [3]: inactive

CC(N)C12CC3CC(CC(C3)C1)C2 (stereo unspecified)
Potency [1]: inactive
Potency [2]: inactive
Potency [3]: inactive

NC(=O)N1c2ccccc2CC(=O)c2ccccc21
Potency [1]: inactive
Potency [2]: 3.23 µM (active)
Potency [3]: inactive

COc1c(N2CCNC(C)C2)c(F)cc2c(=O)c(C(=O)O)cn(C3CC3)c12 (stereo unspecified)
Potency [1]: inactive
Potency [2]: inactive
Potency [3]: inactive

CN1C(C)(C)CC(O)CC1(C)C
Potency [1]: inactive
Potency [2]: inactive
Potency [3]: inactive

CC(=O)N1C[C@H](O)C[C@H]1C(=O)O
Potency [1]: inactive
Potency [2]: inactive
Potency [3]: inactive

COc1cc(C(=O)NCc2ccc(OCCN(C)C)cc2)cc(OC)c1OC
Potency [1]: inactive
Potency [2]: inactive
Potency [3]: inactive

COc1cc(C(=O)OC(COCCC(C)C)CN2CCOCC2)cc(OC)c1OC (stereo unspecified)
Potency [1]: 3.09 µM (active)
Potency [2]: inactive
Potency [3]: inactive

C=CC(=O)OCCCl
Potency [1]: inactive
Potency [2]: 40.8 µM (active)
Potency [3]: inactive

CC(=O)N[C@H]1[C@H]([C@H](O)[C@H](O)CO)OC(C(=O)O)=C[C@@H]1N=C(N)N
Potency [1]: inactive
Potency [2]: inactive
Potency [3]: inactive

CC1OC1C1CCC2(C)OC2C1 (stereo unspecified)
Potency [1]: inactive
Potency [2]: inactive
Potency [3]: inactive

C=COCC1CCC(COC=C)CC1 (stereo unspecified)
Potency [1]: inactive
Potency [2]: inactive
Potency [3]: inactive

CC(C)C(=O)OC(=O)C(C)C
Potency [1]: inactive
Potency [2]: inactive
Potency [3]: inactive

O=C(O)CC(C(=O)O)S(=O)(=O)O (stereo unspecified)
Potency [1]: inactive
Potency [2]: 31.7 µM (active)
Potency [3]: inactive

C=COC(=O)C(C)(CC)CCC(C)C (stereo unspecified)
Potency [1]: inactive
Potency [2]: inactive
Potency [3]: inactive

CC(C)(C)c1ccc(-c2ccc(C(C)(C)C)cc2)cc1
Potency [1]: inactive
Potency [2]: inactive
Potency [3]: inactive

CC[C@H]1OC(=O)[C@H](C)[C@@H](O[C@H]2C[C@@](C)(OC)[C@@H](O)[C@H](C)O2)[C@H](C)[C@@H](O[C@@H]2O[C@H](C)C[C@H](N(C)C)[C@H]2O)[C@](C)(OC)C[C@@H](C)C(=O)[C@H](C)[C@@H](O)[C@]1(C)O
Potency [1]: inactive
Potency [2]: inactive
Potency [3]: inactive

CC(C)CC(C)(N)C#N (stereo unspecified)
Potency [1]: inactive
Potency [2]: inactive
Potency [3]: inactive

O=C1c2ccccc2C(=O)c2cc(O)ccc21
Potency [1]: 25.2 µM (active)
Potency [2]: 7.11 µM (active)
Potency [3]: inactive

O=[N+]([O-])c1cncn1CCN1CCOCC1
Potency [1]: inactive
Potency [2]: inactive
Potency [3]: inactive

Cc1ccc(-c2ccccc2C#N)cc1
Potency [1]: 15.5 µM (active)
Potency [2]: 13.8 µM (active)
Potency [3]: inactive

N[C@H](C(=O)O)[C@@H](O)c1ccc(O)c(O)c1
Potency [1]: inactive
Potency [2]: inactive
Potency [3]: inactive

CCCc1nn(C)c2c(=O)[nH]c(-c3cc(S(=O)(=O)N4CCN(C)CC4)ccc3OCC)nc12
Potency [1]: 30.9 µM (active)
Potency [2]: inactive

CCNC(=O)[C@@H]1CCCN1C(=O)[C@H](CCCN=C(N)N)NC(=O)[C@H](CC(C)C)NC(=O)CNC(=O)[C@H](Cc1ccc(O)cc1)NC(=O)[C@H](CO)NC(=O)[C@H](Cc1c[nH]c2ccccc12)NC(=O)[C@H](Cc1cnc[nH]1)NC(=O)[C@@H]1CCC(=O)N1 ([pGlu]HWSYGLRP-NHEt)
Potency [1]: inactive
Potency [2]: inactive
Potency [3]: inactive

CN(C)C(=O)Oc1ccc[n+](C)c1
Potency [1]: inactive
Potency [2]: inactive
Potency [3]: inactive

CC1=CC(=O)[C@H]2C[C@@H]1C2(C)C
Potency [1]: inactive
Potency [2]: inactive
Potency [3]: inactive

CCN(C=O)CC
Potency [1]: inactive
Potency [2]: inactive
Potency [3]: inactive

Nc1ccncc1N
Potency [1]: inactive
Potency [2]: inactive
Potency [3]: inactive

O=C(c1ccccc1O)c1ccccc1O
Potency [1]: 62.6 µM (active)
Potency [2]: 3.52 µM (active)
Potency [3]: inactive

CN1CC(=O)N/C1=N/C(=O)Nc1cccc(Cl)c1
Potency [1]: inactive
Potency [2]: 20.4 µM (active)
Potency [3]: inactive

NCCCC[C@H](N[C@@H](CCc1ccccc1)C(=O)O)C(=O)N1CCC[C@H]1C(=O)O
Potency [1]: inactive

CC(CO)(CO)[N+](=O)[O-]
Potency [1]: inactive
Potency [2]: inactive
Potency [3]: inactive

CC(C)(N)C#N
Potency [1]: inactive
Potency [2]: inactive
Potency [3]: inactive

CCN1C=CN(C)C1C (stereo unspecified)
Potency [1]: inactive
Potency [2]: inactive
Potency [3]: inactive
Potency [4]: inactive

Cc1ncc(COP(=O)(O)O)c(C=O)c1O
Potency [1]: inactive
Potency [2]: 17.4 µM (active)
Potency [3]: inactive
Potency [4]: inactive
